The nature of experiment [1]: ATG_AP_1_CIS: Attagene CIS-FACTORIAL HepG2 Assay for human Activator Protein 1 (AP-1) (AID 2282931; active = hit-call score of the fitted dose curve at least 0.9, where 1 is the maximum; inactive = score below 0.9). The conditions noted are these: HepG2 Attagene cis-factorial AP-1 reporter mRNA; actives raise or lower the signal. The procedure, abridged: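 We transfected HepG2 cells transiently with a set of cis-regulated reporter transcription units, dosed them for 24 h, and quantified reporter mRNA via RT-PCR and capillary electrophoresis, scoring gain or loss of signal relative to DMSO.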

Experiment [2] in a line: ATG_E_Box_CIS: Attagene CIS-FACTORIAL HepG2 Assay for human Enhancer Box (E-box) (AID 2282936; active = hit-call score of the fitted dose curve at least 0.9, where 1 is the maximum; inactive = score below 0.9). The following applies: HepG2 E-box cis-reporter transcription, actives raise or lower the signal. The procedure, abridged:
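Cells: HepG2 (human liver), transient MRTU transfection. Exposure 24 h. RNA → oligo(dT) RT → PCR → 6-FAM label → HpaI → CE. Activity fitted both directions relative to DMSO.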

Experiment [3] can be described thus: ATG_GRE_CIS: Attagene CIS-FACTORIAL HepG2 Assay for human Glucocorticoid Response Elements (GRE) (AID 2282947; active = hit-call score of the fitted dose curve at least 0.9, where 1 is the maximum; inactive = score below 0.9). The conditions noted are these: HepG2 GRE cis-reporter, Attagene multiplex mRNA; actives raise or lower the signal. The procedure, abridged:
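Transient MRTU transfection of human HepG2 liver cells; cis-regulated reporters report endogenous factors. 24 h dosing → RNA isolation → RT-PCR → 6-FAM primer extension → HpaI cut → CE fragment analysis. Bidirectional fit, DMSO negative control.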

The target of experiment [4] is Hypoxia-inducible factor 1-alpha (Homo sapiens) (UniProt Q16665). Kind of experiment: ATG_HIF1a_CIS: Attagene CIS-FACTORIAL HepG2 Assay for human Hypoxia Inducible Factor 1 (HIF1A) (AID 2282951; active = hit-call score of the fitted dose curve at least 0.9, where 1 is the maximum; inactive = score below 0.9). The conditions noted are these: HepG2 Attagene cis-factorial HIF1a reporter transcription; actives raise or lower the signal. The procedure, abridged: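 Cis-element reporter constructs were transiently transfected into HepG2 cells, which were treated for 24 h; reporter RNA was reverse-transcribed, amplified, labelled and resolved by capillary electrophoresis.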

Experiment [5] can be described thus: ATG_PBREM_CIS: Attagene CIS-FACTORIAL HepG2 Assay for human Phenobarbital-responsive Enhancer Module (PBREM) (AID 2282955; active = hit-call score of the fitted dose curve at least 0.9, where 1 is the maximum; inactive = score below 0.9). The conditions noted are these: HepG2 PBREM cis-reporter, Attagene multiplexed transcription; actives raise or lower the signal. The procedure, abridged: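 Multiplexed cis-reporter readout in human hepatoma HepG2 cells; PBREM-regulated transcript quantified after 24 h exposure by fluorescent RT-PCR fragment analysis. Signal changes up or down fitted relative to DMSO.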

Experiment [6] can be described thus: ATG_M_06_TRANS: Attagene TRANS-FACTORIAL HepG2 Assay for M06 Transcription Factor (Internal Marker) (AID 2282983).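 Note: reporter transcript level by RT-PCR then capillary electrophoresis fluorescence.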 The following applies: HepG2 Attagene TRANS M06 internal marker reporter. The procedure, abridged: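 Transfect HepG2 with MRTUs → dose compounds 24 h → isolate RNA, oligo(dT) RT → PCR with reporter primers → 6-FAM primer extension → HpaI digest → CE fragment analysis. Positive direction vs DMSO.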

The nature of experiment [7]: ATG_M_32_TRANS: Attagene TRANS-FACTORIAL HepG2 Assay for M32 Transcription Factor (Internal Marker) (AID 2282984).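 Note: transcript level of a background control reporter unit measured by RT-PCR and capillary electrophoresis.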 The conditions noted are these: HepG2 Attagene TRANS M32 internal marker reporter. The procedure, abridged: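 Measures reporter mRNA induction in human HepG2 liver cells after 24 h chemical treatment. Transcripts from transiently transfected GAL4-UAS reporter units are amplified, fluorescently labelled and sized by capillary electrophoresis; gain of signal relative to DMSO.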

Experiment [8] is described as follows: ATG_NFI_CIS: Attagene CIS-FACTORIAL HepG2 Assay for human Nuclear Factor I (NFI) (AID 2282989; active = hit-call score of the fitted dose curve at least 0.9, where 1 is the maximum; inactive = score below 0.9). The conditions noted are these: HepG2 cis-regulatory reporter, NFI response element transcription; actives raise or lower the signal. The procedure, abridged: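 HepG2 cells transiently transfected with cis-element-driven multiplexed reporter transcription units, dosed for 24 h. Reporter mRNA quantified by RT-PCR, fluorescent labelling, HpaI digestion and capillary electrophoresis; bidirectional fit versus DMSO baseline.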

Experiment [9] deals with Cellular tumor antigen p53 (Homo sapiens) (UniProt P04637). The experiment can be described thus: TOX21_p53_BLA_p2_ratio: Tox21 HCT-116 p53 Agonism Beta-lactamase Assay, Ratio, Phase 2 (AID 2283592). The procedure, abridged: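 HCT116 p53-bla; 4000 cells/well; 5 h pre-incubation; cpd in DMSO, 217-fold dilution; 16 h 37C/5% CO2; CCF4-AM 2 h RT; Ex 405, Em 460/530 ratio; DMSO = baseline; positive fitting direction.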

A short description of experiment [10]: TOX21_p53_BLA_p5_viability: Viability Assessment in the Tox21 HCT-116 p53 Agonism Beta-lactamase Assay, Phase 5 (AID 2283600). The procedure, abridged:
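4000 cells/well; 5 h pre-incubation; DMSO compounds pin-transferred, 217-fold dilution; 16 h, 37C/5% CO2; CCF4-AM 2 h RT; CellTiter-Glo 30 min RT; luminescence.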

Experiment [11] has as its target Cellular tumor antigen p53 (Homo sapiens) (UniProt P04637). The experiment can be described thus: TOX21_p53_BLA_p4_ratio: Tox21 HCT-116 p53 Agonism Beta-lactamase Assay, Ratio, Phase 4 (AID 2283601). The procedure, abridged:
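Signal is the blue/green (460nm/530nm) ratio of cleaved versus uncleaved CCF4-AM substrate, read after 2 h substrate loading. Cells were HCT116 carrying the p53-responsive beta-lactamase reporter, dosed 16 h at 37C, 5% CO2; CellTiter-Glo measured in parallel.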

A short description of experiment [12]: ATG_M_61_CIS: Attagene CIS-FACTORIAL HepG2 Assay for M61 Transcription Factor (Internal Marker) (AID 2282937; active = hit-call score of the fitted dose curve at least 0.9, where 1 is the maximum; inactive = score below 0.9). The conditions noted are these: HepG2 Attagene CIS-FACTORIAL M61 internal marker reporter; actives raise or lower the signal. The procedure, abridged: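 Multiplexed reporter mRNA assay, HepG2 human hepatoma cells, 24 h treatment. Signal: FAM-labelled, HpaI-digested RT-PCR fragments by CE. Fit: bidirectional, baseline DMSO.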

Experiment [13] can be described thus: ATG_PPRE_CIS: Attagene CIS-FACTORIAL HepG2 Assay for human Peroxisome Proliferator-activated Response Element (PPRE) (AID 2282958; active = hit-call score of the fitted dose curve at least 0.9, where 1 is the maximum; inactive = score below 0.9). The conditions noted are these: HepG2 PPRE cis-element reporter, Attagene transcription factor profiling; actives raise or lower the signal. The procedure, abridged: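 DMSO served as negative control and baseline for bidirectional curve fitting. Signal came from PPRE-regulated reporter mRNA in HepG2 cells, measured 24 h post-dosing by RT-PCR, 6-FAM primer extension and capillary electrophoresis.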

Experiment [14] deals with Peroxisome proliferator-activated receptor gamma (Homo sapiens) (UniProt P37231). Kind of experiment: ATG_PPARg_TRANS: Attagene TRANS-FACTORIAL HepG2 Assay for human Peroxisome Proliferator-activated Receptor-gamma (PPARg) (AID 2283007). The procedure, abridged:
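Chimeric NR-Gal4 transactivation is measured in transiently transfected HepG2 cells by reporter mRNA induction at 24 h. Detection uses RT-PCR with fluorescent labelling and capillary electrophoresis; DMSO defines baseline.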

Experiment [15] addresses Retinoic acid receptor RXR-alpha (Homo sapiens) (UniProt P19793). The experiment can be described thus: ATG_RXRa_TRANS: Attagene TRANS-FACTORIAL HepG2 Assay for human Retinoid X Receptor alpha (RXRa) (AID 2283012). The procedure, abridged: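 HepG2 cells transiently transfected with GAL4-UAS reporter units and chimeric RXRa-Gal4 protein, treated 24 h. Reporter mRNA measured by RT-PCR, fluorescent labelling, HpaI digestion and capillary electrophoresis. Induction fitted against DMSO.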

The target of experiment [16] is human Retinoid X Receptor beta (RXRb), RXRB (gene 6257) (UniProt P28702). Kind of experiment: ATG_RXRb_TRANS: Attagene TRANS-FACTORIAL HepG2 Assay for human Retinoid X Receptor beta (RXRb) (AID 2283013). The procedure, abridged: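 HepG2 cells were transiently transfected with multiplexed GAL4-UAS reporters and a chimeric RXRb-Gal4 construct, then exposed for 24 h. Reporter mRNA was quantified by RT-PCR, FAM labeling, HpaI digestion and capillary electrophoresis; gain of signal was scored against DMSO.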

Experiment [17] can be described thus: ACEA_ER_AUC_viability: ACEA Biosciences xCELLigence Real-Time Cell Analysis on Estrogen Receptor Agonism for Viability (AID 2283782).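 Note: continuous compound exposure with impedance area under curve over 80 h; hit means loss of impedance signal meaning reduced cell growth or viability.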 The procedure, abridged: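 T-47D; phenol red-free RPMI1640 + 10% CS-FBS; 8 conc., 1:4 serial, max 100 uM final, ≤0.5% DMSO; n = 2; continuous exposure; impedance monitored to 80 h post-dose; AUC vs DMSO.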
Experiment [18] can be described thus: ATG_M_19_TRANS: Attagene TRANS-FACTORIAL HepG2 Assay for M19 Transcription Factor (Internal Marker) (AID 2282974). The conditions noted are these: HepG2 Attagene TRANS-FACTORIAL M19 internal marker reporter. The procedure, abridged: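 Multiplexed TRANS format: HepG2 liver cells bearing transient GAL4-UAS reporter units, chemical treatment 24 h, reporter transcripts quantified by RT-PCR plus capillary electrophoresis. DMSO defines baseline.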

The target in experiment [19] is Cellular tumor antigen p53 (Homo sapiens) (UniProt P04637). The experiment can be described thus: TOX21_p53_BLA_p5_ratio: Tox21 HCT-116 p53 Agonism Beta-lactamase Assay, Ratio, Phase 5 (AID 2283599). The procedure, abridged: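 Beta-lactamase reporter ratio (blue 460 nm over green 530 nm, 405 nm excitation) after 2 h CCF4-AM loading, in HCT-116 cells exposed 16 h at 37 C to compounds pinned at 217-fold dilution. Increases relative to DMSO baseline scored.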

Several values for one entry are separate records, joined by “and”; a condition that tells them apart may be missing. Identical values can stand only once. Inconclusive results are not listed. Some compounds were tested as several samples or in several runs, with calls that do not always agree. Activity calls are given as the source filed them. Rule for the calls, unless noted: active = hit-call score of the fitted dose curve at least 0.9, where 1 is the maximum; inconclusive = response in the unintended direction; inactive = score below 0.9.

One may read the AC50 as the midpoint of the concentration-response curve, whichever way the signal moves.

Chain of Cellular tumor antigen p53 (Homo sapiens) (P04637 whole entry, looked up): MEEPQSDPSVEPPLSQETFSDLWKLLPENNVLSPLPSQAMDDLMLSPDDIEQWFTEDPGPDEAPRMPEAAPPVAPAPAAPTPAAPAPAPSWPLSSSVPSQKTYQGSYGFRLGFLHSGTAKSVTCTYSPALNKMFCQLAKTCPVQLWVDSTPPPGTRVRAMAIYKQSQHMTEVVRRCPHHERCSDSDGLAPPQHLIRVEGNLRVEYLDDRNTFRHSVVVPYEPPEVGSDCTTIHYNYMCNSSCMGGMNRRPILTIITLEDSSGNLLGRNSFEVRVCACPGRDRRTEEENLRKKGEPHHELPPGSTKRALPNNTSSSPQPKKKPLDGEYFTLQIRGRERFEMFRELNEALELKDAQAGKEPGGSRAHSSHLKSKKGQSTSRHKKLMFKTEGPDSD
Chain of Peroxisome proliferator-activated receptor gamma (Homo sapiens) (P37231 whole entry, looked up, the tested form may be a part): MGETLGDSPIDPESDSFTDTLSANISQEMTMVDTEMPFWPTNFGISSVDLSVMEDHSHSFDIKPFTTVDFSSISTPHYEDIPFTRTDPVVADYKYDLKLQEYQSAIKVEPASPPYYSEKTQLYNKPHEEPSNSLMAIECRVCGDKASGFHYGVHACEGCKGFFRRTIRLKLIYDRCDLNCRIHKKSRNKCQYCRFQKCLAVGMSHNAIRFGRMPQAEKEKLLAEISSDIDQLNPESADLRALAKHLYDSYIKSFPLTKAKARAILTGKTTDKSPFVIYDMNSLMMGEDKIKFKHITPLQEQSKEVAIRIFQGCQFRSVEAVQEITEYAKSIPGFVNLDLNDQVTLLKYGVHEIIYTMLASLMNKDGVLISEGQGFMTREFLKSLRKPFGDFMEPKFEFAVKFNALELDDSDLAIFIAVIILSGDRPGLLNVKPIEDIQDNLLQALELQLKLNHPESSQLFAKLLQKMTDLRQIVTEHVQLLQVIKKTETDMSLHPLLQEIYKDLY
Chain of Hypoxia-inducible factor 1-alpha (Homo sapiens) (Q16665 whole entry, looked up): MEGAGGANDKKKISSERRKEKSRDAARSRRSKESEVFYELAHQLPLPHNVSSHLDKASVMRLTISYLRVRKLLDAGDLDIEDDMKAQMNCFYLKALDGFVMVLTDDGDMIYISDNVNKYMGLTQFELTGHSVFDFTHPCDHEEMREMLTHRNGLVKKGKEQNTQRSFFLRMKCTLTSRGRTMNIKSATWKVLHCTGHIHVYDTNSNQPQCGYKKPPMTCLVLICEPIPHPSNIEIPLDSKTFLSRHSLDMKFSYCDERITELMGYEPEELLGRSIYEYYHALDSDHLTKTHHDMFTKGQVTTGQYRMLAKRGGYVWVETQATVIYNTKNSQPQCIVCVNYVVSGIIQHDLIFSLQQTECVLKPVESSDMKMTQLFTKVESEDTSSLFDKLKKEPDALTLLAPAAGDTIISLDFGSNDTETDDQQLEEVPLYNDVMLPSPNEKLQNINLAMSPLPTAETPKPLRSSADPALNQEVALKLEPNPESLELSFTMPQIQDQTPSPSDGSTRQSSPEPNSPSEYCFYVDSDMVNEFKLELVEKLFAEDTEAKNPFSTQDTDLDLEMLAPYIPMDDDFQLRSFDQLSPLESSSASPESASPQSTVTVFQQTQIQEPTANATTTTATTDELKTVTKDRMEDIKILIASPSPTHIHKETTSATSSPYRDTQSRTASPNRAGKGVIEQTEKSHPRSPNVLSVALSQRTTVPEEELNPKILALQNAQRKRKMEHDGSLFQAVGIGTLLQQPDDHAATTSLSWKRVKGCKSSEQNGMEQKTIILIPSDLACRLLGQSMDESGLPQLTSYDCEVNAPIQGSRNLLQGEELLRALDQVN
Chain of human Retinoid X Receptor beta (RXRb), RXRB (gene 6257) (P28702 whole entry, looked up, the tested form may be a part): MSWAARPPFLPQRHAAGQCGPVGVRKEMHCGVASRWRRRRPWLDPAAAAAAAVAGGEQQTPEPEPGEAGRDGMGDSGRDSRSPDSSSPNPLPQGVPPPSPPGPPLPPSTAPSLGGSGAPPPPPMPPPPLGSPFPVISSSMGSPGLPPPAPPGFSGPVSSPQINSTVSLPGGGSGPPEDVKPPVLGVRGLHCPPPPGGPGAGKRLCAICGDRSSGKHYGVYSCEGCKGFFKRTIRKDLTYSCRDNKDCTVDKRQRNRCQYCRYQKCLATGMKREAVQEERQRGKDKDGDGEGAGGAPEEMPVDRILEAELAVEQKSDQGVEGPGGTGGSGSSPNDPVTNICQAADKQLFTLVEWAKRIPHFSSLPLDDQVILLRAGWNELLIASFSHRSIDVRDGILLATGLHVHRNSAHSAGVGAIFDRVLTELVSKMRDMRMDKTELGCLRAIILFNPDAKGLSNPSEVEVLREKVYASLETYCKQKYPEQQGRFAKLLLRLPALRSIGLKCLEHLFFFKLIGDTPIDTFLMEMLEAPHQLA
Chain of Retinoic acid receptor RXR-alpha (Homo sapiens) (P19793 whole entry, looked up, the tested form may be a part): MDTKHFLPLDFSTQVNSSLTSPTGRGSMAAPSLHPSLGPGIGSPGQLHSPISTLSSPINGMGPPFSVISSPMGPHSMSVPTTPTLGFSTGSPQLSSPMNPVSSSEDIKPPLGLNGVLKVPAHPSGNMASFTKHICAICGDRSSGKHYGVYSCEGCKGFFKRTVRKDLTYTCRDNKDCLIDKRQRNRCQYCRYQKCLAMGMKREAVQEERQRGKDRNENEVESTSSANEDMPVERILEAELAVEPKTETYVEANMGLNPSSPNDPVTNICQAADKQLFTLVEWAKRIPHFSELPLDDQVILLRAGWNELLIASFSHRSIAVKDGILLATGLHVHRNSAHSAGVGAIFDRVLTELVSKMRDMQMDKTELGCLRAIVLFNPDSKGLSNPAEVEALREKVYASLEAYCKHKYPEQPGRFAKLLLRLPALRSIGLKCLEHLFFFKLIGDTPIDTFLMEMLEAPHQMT

For the molecule `CCOC(=O)COc1ccc(Cl)cc1Cl`, the result in [1], in [2], in experiment [3], in experiment [4], in experiment [5] and in [6] was inactive. Further, the result in experiment [7], in experiment [8], in experiment [9], in [10] and in experiment [11] was inactive.
With `Nc1c(Cl)c(Cl)c(Cl)c(Cl)c1Cl`, the result in experiment [2], in experiment [12], in experiment [3], in experiment [4], in experiment [5] and in experiment [13] was inactive. For the same molecule, the call in experiment [6], in [7], in experiment [14], in experiment [15] and in experiment [17] was inactive. Besides, the AC50 in experiment [16] is 28.6 µM (active).
For `N#CCNCC#N`, the outcome in [1], in experiment [2], in experiment [12], in [4], in experiment [5] and in experiment [13] was inactive. For the same molecule, the molecule was called inactive in [18], in experiment [6], in [7], in experiment [14], in [15] and in experiment [9]. The outcome in experiment [11] and in [17] was inactive.
As to `Oc1ccc(Cl)cc1`, the result in experiment [1], in experiment [12], in experiment [4], in [5], in experiment [13] and in experiment [6] was inactive. Further, the result in experiment [7], in [8], in experiment [15], in experiment [9], in [19] and in experiment [10] was inactive. In addition, the outcome in experiment [11] and in experiment [17] was inactive.
Regarding `COc1ncc(F)c2nc(S(=O)(=O)Nc3c(F)cccc3F)nn12`, the call in experiment [1], in experiment [2], in [12], in experiment [3], in [5] and in experiment [18] was inactive. Moreover, the molecule was classed as inactive in experiment [8] and in [15].
For the molecule `COCC(=O)N(c1c(C)cccc1C)N1CCOC1=O`, the molecule was called inactive in [1], in experiment [2], in [12], in experiment [4], in experiment [5] and in [18]. Moreover, the outcome in experiment [7], in experiment [8], in [15], in experiment [9] and in [19] was inactive.
Consider `C=C(Cl)Cl`, for which the outcome in experiment [2], in [3], in experiment [4], in experiment [5], in experiment [13] and in experiment [6] was inactive. Besides, the molecule was called inactive in experiment [8], in [14], in experiment [10] and in [11].
With `O=C(O)CCCc1ccc(N(CCCl)CCCl)cc1`, the molecule was called inactive in experiment [1], in [2], in experiment [13], in experiment [18], in experiment [6] and in [7]. The outcome in experiment [8], in [15], in experiment [16], in [10] and in experiment [11] was inactive. For the same molecule, the AC50 in experiment [9] is 64.5 µM (active) and 68.4 µM (active) and 32.3 µM (active); in [19], 62.6 µM (active) and 64.8 µM (active) and 27.3 µM (active); in experiment [11] it was 71 µM (active); in experiment [17], 27.3 µM (active).
For the molecule `C=CC(=O)OC`, the result in [1], in experiment [2], in experiment [5], in experiment [13], in experiment [6] and in experiment [7] was inactive. Further, the molecule was called inactive in experiment [8], in experiment [16], in experiment [9], in experiment [10] and in experiment [11].
`Cc1ccc(OP(=O)(Oc2ccc(C)cc2)Oc2ccc(C)cc2)cc1` (tested in a mixture with another compound): the call in [1], in experiment [12], in [3], in experiment [4], in [13] and in experiment [18] was inactive. In addition, the molecule was classed as inactive in [6], in experiment [8], in experiment [15], in experiment [9], in experiment [10] and in experiment [17]. In experiment [14], the AC50 is 1.85 µM (active).
